Hit rate of the full screen: of about 420,000 compounds, about 50,000 (12%) were called active. Roughly 26% stayed inconclusive and do not appear here. Calls come from the whole dose curve; as a rule, active = well fitted inhibition curve with a large enough effect; inconclusive = small, poorly fitted or top-dose-only effect; inactive = flat fitted curve, though single readings scatter. This excerpt belongs to a sample that is enriched for actives.
Assay: qHTS for Inhibitors of human tyrosyl-DNA phosphodiesterase 1 (TDP1): qHTS in cells in presence of CPT; note: nearly all actives have a fitted effect of over 55% in size
Settings: chicken DT40 Tdp1-/-;hTDP1 cells + 20 nM CPT, ATP luminescence, 48 h; series mostly up to 46.2 µM; activity change, negative = growth inhibition: at the top concentration
Outline: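 Cell growth measured by CellTiter-Glo luminescence after a minimum 48 h, 37 C compound exposure with 20 nM CPT in Tdp1-knockout DT40 cells stably expressing hTDP1, seeded 400/well; qHTS titration format.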
% is set by controls: 0 for no effect and ±100 for the full control effect; potency is the fitted concentration of half-maximal effect.

| Structure (SMILES) | activity change, negative = growth inhibition | Potency |
| --- | --- | --- |
| O=C(Nc1cccc2c1CCCC2)c1ccc(F)cc1 | -20.1% (inactive) |  |
| O=S(=O)(Cc1cc(Sc2ccccc2)nc(-c2ccccc2)n1)c1ccccc1 |  | 23.1 µM (active) |
| C=CCn1c(SCC(=O)NC(=O)Cc2ccccc2)nc2ccccc2c1=O | 0.809% (inactive) |  |
| CCOc1cc(C)c(S(=O)(=O)NCc2ccccn2)cc1C | 12.8% (inactive) |  |
| O=C(CN1C(=O)NC2(CCCCCC2)C1=O)NCc1cccs1 |  | inactive |
| Cc1ccc(OCCNC(=O)CCNS(=O)(=O)c2ccc(Br)cc2)cc1 | -29.3% (inactive) |  |
| CN1CCCCCC1C(=O)NCCN1Cc2ccccc2OC(c2ccsc2)C1 (configuration not stated) | 11.9% [at 9.04 µM] (inactive) |  |
| CCN(CC(=O)NCc1ccc(Cl)cc1)C(=O)CSc1ccccc1 | -16.6% (inactive) |  |
| CCOc1cc(N2CCOCC2)c(OCC)cc1NC(=O)c1ccc(C)s1 |  | 9.2 µM (active) |
| COc1ccccc1/C=C/C=N/n1c(-c2ccc(Cl)cc2Cl)n[nH]c1=S | -20.8% (inactive) |  |
| CCCC1OC23CCCCC2C(C#N)(C#N)C1(C#N)C(=N)O3 (configuration not stated) |  | 5.8 µM (active) |
| COc1ccccc1-n1cn[nH]c1=S |  | 29.1 µM (active) |
| Cc1ccc(C(=O)NC(=S)Nc2ccc(N3CCOCC3)cc2)cc1 | -29.5% (inactive) |  |
| CN1CCN(/N=C/c2ccc(C#N)cc2)CC1 | 0.988% (inactive) |  |
| CCc1nc2c(OCC(=O)C(C)(C)C)cccn2c1N(C)C(=O)c1ccccc1F | -21.1% (inactive) |  |
| O=[N+]([O-])c1cc(S(=O)(=O)Nc2cccc(Cl)c2)ccc1N=Nc1c(O)[nH]c2ccccc12 |  | 20.6 µM (active) |
| CCOC(=O)c1ccccc1NC(=O)c1c(N)n(C)c(=O)[nH]c1=O | -25.9% (inactive) |  |
| COc1cc(/C=C/C(=O)OCC(=O)Nc2cccc(Oc3ccccc3)c2)ccc1O | -24.9% (inactive) |  |
| CCCCCCCC/C=C\CCCCCCCC(=O)OC[C@H](CO)OC(C)=O | 0.476% [at 4.12 µM] (inactive) |  |
| Cc1nc2ccc(C(=O)N(C)CC3CCCN(CCc4ccc(Cl)cc4)C3)cc2[nH]1 (configuration not stated) | -12.6% (inactive) |  |
| CCCCc1nn2c(=O)cc(COC(=O)c3cccc(NC(=O)COc4ccccc4)c3)nc2s1 | -7.98% (inactive) |  |
| CCOC(=O)c1c(C)oc(C)c(C(=O)OCC)c1=O | 7.36% (inactive) |  |
| COc1cc(NC(=O)c2[nH]cnc2C(N)=O)cc(C(=O)Nc2cccc(C(F)(F)F)c2)c1 |  | 20.6 µM (active) |
| CCOC(=O)c1nnn(CC(=O)NC(=O)Nc2ccccc2F)c1C(=O)OCC | -18.1% (inactive) |  |
| COC(=O)N(NC(=O)C(O)(C(C)C)C(C)C)c1ccccc1 | 23.2% (inactive) |  |

| Structure (SMILES) | activity change, negative = growth inhibition | Potency |
| --- | --- | --- |
| CNC(=O)C1CCN(S(=O)(=O)c2c(C)noc2/C=C/c2cccc(C)c2)CC1 | -10.1% (inactive) |  |
| O=[N+]([O-])c1ccc(N2CCN(c3ccc(F)cc3)CC2)cn1 | -1.17% (inactive) |  |
| CSc1ccc(CCNC(=O)CS(=O)(=O)Cc2nc(-c3ccccc3F)oc2C)cc1 | -0.97% (inactive) |  |
| CCOC(=O)c1ccc(NC(=O)CNC(=O)c2ccco2)cc1 | -0.879% (inactive) |  |
| Cc1cc(-n2cnc(-c3cn(C)nc3C)n2)no1 | 13.5% (inactive) |  |
| CCCNC(=O)C1(C)CCCN(Cc2cccc(C(F)(F)F)c2)C1 (configuration not stated) |  | 18.4 µM (active) |
| CCc1c(C)nc(N2CCN(Cc3ccccc3)CC2)[nH]c1=O | -24.7% (inactive) |  |
| CNS(=O)(=O)c1cccc(C(=O)OCC(=O)N2c3ccccc3NC(=O)C2(C)C)c1 | -1.39% (inactive) |  |
| Cc1noc(C)c1CCC(=O)N1CCCC(CO)(Cc2ccccc2)C1 (configuration not stated) | -17.9% (inactive) |  |
| NNc1nnc(Cc2ccncc2)c2ccccc12 | -16.8% (inactive) |  |
| Cc1onc(-c2ccccc2Cl)c1C(=O)NCCn1ccc2ccccc21 | -18.3% (inactive) |  |
| COCCCNC(=O)Cn1cc(/C=C(\C#N)C(=O)N2CCN(c3ccccc3)CC2)c2ccccc21 | 3.39% (inactive) |  |
| CCCCC(=O)Nc1nnc(S(=O)(=O)N(C)Cc2ccco2)s1 | -2.86% (inactive) |  |
| CC(C)(C)c1ccc(C(=O)N2CCN(CCNC(=O)C(=O)Nc3ccc(F)cc3)CC2)cc1 |  | 16.4 µM (active) |
| N#Cc1cccc(CN2CCC(=O)N(CCO)CC2)c1 | 4.69% (inactive) |  |
| O=C(Nc1ccc(C(=O)OCc2cc(=O)n3nc(C4CC4)sc3n2)cc1)c1ccc(F)cc1 | -12.1% (inactive) |  |
| Cc1csc(NC(=O)NC2(C(F)(F)F)Oc3ccccc3O2)n1 |  | 20.6 µM (active) |
| COc1cc(NS(=O)(=O)c2ccc(NC(C)=O)cc2)cc(OC)c1 |  | 14.6 µM (active) |
| Cc1cccn2c(=O)c(C(=O)NC(C)c3ccccc3)cnc12 (configuration not stated) | -4.93% (inactive) |  |
| C/C(=N\NC(=O)COc1ccc(C)cc1[N+](=O)[O-])c1ccc2c(c1)OCCO2 | -29.2% (inactive) |  |
| CCOc1ccc(OCC)c(Nc2nc3ccccc3n3nnnc23)c1 | -8.29% (inactive) |  |
| Cc1cccc(C)c1NC(=O)C1CCCN1C(=O)OC(C)(C)C (configuration not stated) |  | 11.6 µM (active) |
| COc1ccc(NC(=O)N2CCCn3nc(C)cc32)cc1OC | 9.85% (inactive) |  |
| O=C(O)c1cccc(S(=O)(=O)Nc2ccc(O)cc2Sc2nc3ccccc3s2)c1 | 23.1% (inactive) |  |
| CCc1cc2c(cc3c(=O)n(CC(=O)NCCc4ccc(OC)c(OC)c4)ncn32)s1 | -23.1% (inactive) |  |

| Structure (SMILES) | activity change, negative = growth inhibition | Potency |
| --- | --- | --- |
| CC(=O)c1sc(NC(=O)c2ccc(C)cc2)nc1C | 1.92% (inactive) |  |
| C=CCNc1cnn(-c2ccc(C)cc2)c(=O)c1Cl | 7.55% (inactive) |  |
| CC(Nc1nc(N2CCN(CCO)CC2)nc2ccccc12)c1ccccc1 (configuration not stated) | 14.8% (inactive) |  |
| COC(=O)c1ccc(NC(=O)C23CC4CC(C2)CC(n2cnc(Cl)n2)(C4)C3)cc1 |  | 20.6 µM (active) |
| Cc1ccc2nc(Nc3ncc4c(n3)CC(C)(C)CC4=O)nc(C)c2c1 | -9.06% (inactive) |  |
| NC(=O)c1sc(-c2ccsc2)cc1N | 3.43% (inactive) |  |
| Cn1c(=O)c(=O)n(C)c2cc(S(=O)(=O)NCCN3CCN(c4ccccc4F)CC3)ccc21 | 0.149% (inactive) |  |
| Cc1nc2ccccc2nc1N/N=C/c1ccc(O)cc1O |  | 4.61 µM (active) |
| C#CCOCCOCCOCCNc1nc(N2CCN(C(=O)Cn3cc(CCO)nn3)CC2)nc(N2CCN(C(=O)Cn3cc(CCCN=C(N)N)nn3)CC2)n1 | -17.4% (inactive) |  |
| COc1ccc(C/C(C)=N/NC(=O)c2cc(C)oc2C)cc1 | 0.402% (inactive) |  |
| CCc1ccc(Oc2coc3cc(OC(=O)c4cc5ccccc5oc4=O)ccc3c2=O)cc1 | -14.6% (inactive) |  |
| CC1CCN(C2=NC(=O)/C(=C/c3cn[nH]c3-c3ccccc3)S2)CC1 | -28.9% (inactive) |  |
| CCOc1cc(/C=N/NC(=O)c2ccc(CSc3nncn3C)cc2)ccc1OCC(=O)N1CCOCC1 | 0.321% (inactive) |  |
| O=C(CN1CCN(c2ccccc2)CC1)Nc1ccc(F)cc1 | 4.73% (inactive) |  |
| O=C(NCc1ccccc1)C1CNCC(C(=O)NCc2ccccc2)C1 (configuration not stated) | -5.56% (inactive) |  |
| O=C1CN(C(=O)c2cc(F)cc(F)c2)c2ccccc2N1 | -8.35% (inactive) |  |
| CC(=O)Nn1cc2c(=O)n(C)c(=O)n(C)c2c1 | 9.83% (inactive) |  |
| CCc1ccccc1NC(=O)[C@@H]1CCC(=O)N1C1OC(=O)c2c1ccc(OC)c2OC (some centres not stated) | -13.3% (inactive) |  |
| CCN(CC)c1ccc(/C=N/Nc2nc(C)cc(C)n2)c(O)c1 |  | 4.11 µM (active) |
| Cc1nnc(CN(C)Cc2cn[nH]c2-c2ccc(-c3ccccc3)cc2)o1 | -0.178% (inactive) |  |
| CN(Cc1ccccc1)C(=O)COC(=O)c1ccccc1Nc1ccccc1 | -0.608% (inactive) |  |
| Cc1ccccc1S(=O)(=O)NC(=O)C1(C)CCN1C(=O)C1(c2ccc(Cl)cc2)CC1 (configuration not stated) | -23.7% (inactive) |  |
| COc1cccc(CC(=O)Nc2ccc(-c3csc(C)n3)cc2)c1 | -20.8% (inactive) |  |
| CC(CO)N1CCS(=O)(=O)CC1 (configuration not stated) | 9.38% (inactive) |  |
| Cc1ccc(N2C(=O)C(NC(=O)c3c(F)cccc3F)(C(F)(F)F)C3=C2CC(C)(C)CC3=O)cc1 (configuration not stated) | 20.2% (inactive) |  |

| Structure (SMILES) | activity change, negative = growth inhibition | Potency |
| --- | --- | --- |
| Cc1cc(=O)c2ccc(NC(=O)c3ccccc3)cc2[nH]1 | 4.26% (inactive) |  |
| CSc1nc2ccccc2cc1/C=C(\C#N)c1ccc(Cl)cc1Cl | -10.7% (inactive) |  |
| CCCc1nc(SCC(=O)Nc2ccccc2OC)c2c(=O)n(C)c(=O)n(C)c2n1 |  | 14.6 µM (active) |
| Cc1ccccc1N1CC(C(=O)Nc2nnc(SCCC3OCCO3)s2)CC1=O (configuration not stated) | -1% (inactive) |  |
| COc1ccc2ccccc2c1CNCc1ccccn1 | -4.31% (inactive) |  |
| Cc1cc(NC(=O)COC(=O)/C=C/c2ccc(C)o2)no1 | -3.15% (inactive) |  |
| Cc1ccccc1N(C(=O)Cc1cccs1)C(C(=O)NC1CCCCC1)c1cn(C)nc1C (configuration not stated) | -25.4% (inactive) |  |
| COc1ccc(CNC(=O)C(C)NCc2ccccc2Cl)cc1 (configuration not stated) | 3% (inactive) |  |
| Cn1nccc1NS(=O)(=O)c1ccc(F)cc1 | 3.58% (inactive) |  |
| COc1cc(C(=O)OCC(=O)NC23CC4CC(CC(C4)C2)C3)cc(OC)c1OC |  | 29.1 µM (active) |
| Cc1ccc(CCC(=O)Nc2ncc(Cc3cc(Cl)ccc3Cl)s2)o1 |  | 0.731 µM (active) |
| C=CCC[C@@H](Cc1ccc(F)cc1)C(=O)O[C@H](CNC(=O)[C@H](CC=C)CC(=O)N(CCO)Cc1ccccc1)c1ccccc1 |  | 18.4 µM (active) |
| O=C(NNC(=S)Nc1ccc(Br)cc1Cl)c1ccco1 | 1.82% (inactive) |  |
| COc1ccc(S(=O)(=O)Nc2ccccc2C(=O)N2CCCC2)cc1C | 2.19% (inactive) |  |
| NC(=O)c1ccccc1N(Cc1ccccc1)S(=O)(=O)c1ccccc1 | 25.7% (inactive) |  |
| O=C(COC(=O)COc1cc(Cl)c(Cl)cc1Cl)NC1CC1 | -17.8% (inactive) |  |
| CCc1nnc(SCc2cccc(F)c2)nc1CC | -1.89% (inactive) |  |
| CCCCn1nnnc1C1(C)CCC(=O)N1Cc1ccc(OC)c(OC)c1 (configuration not stated) | -11.6% (inactive) |  |
| Cc1ccc2cccc(NC(=O)c3ccc(OC(C)C)cc3)c2n1 |  | 18.4 µM (active) |
| CCOc1ccc(CC(=O)NC2CCN(Cc3ccccc3)CC2)cc1 | -11.6% (inactive) |  |
| CC(C)OC(=O)c1c(NC(=O)c2ccco2)sc2c1CCCC2 | -1.92% (inactive) |  |
| Cc1ccc(S(=O)(=O)N(C)C)cc1NC(=O)c1ccc(-n2cncn2)c([N+](=O)[O-])c1 | -3.09% (inactive) |  |
